Results on eight molecules are retold here after PubChem BioAssay (NCI).

The panel holds about 83,000 compounds, 20% with a hit somewhere; the sample as a whole holds those more often.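 Testing used 96-well plates and a 48-hour single-concentration exposure. Example: -40 means 40% of the starting cells died.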 Values without a mark were called inactive. Calls of active or inactive are those of the source. Rule for the calls: active = growth percent below 10; inactive = the rest.

Some test systems named below: HCT-15 colon; HT29 colon; SNB-75 CNS; SNB-19 CNS; U251 CNS; PC-3 prostate; SK-MEL-5 melanoma; UACC-62 melanoma; LOX IMVI melanoma; SK-MEL-28 melanoma; SK-MEL-2 melanoma; EKVX NSCLC; SN12C renal; UO-31 renal; TK-10 renal; ACHN renal; CAKI-1 renal; A498 renal; CCRF-CEM leukemia; MOLT-4 leukemia.
Common to all, as to experiment: NCI-60 one-dose screen, 48 h (100 = growth as untreated, 0 = no growth, -100 = all killed)
Holding throughout (conditions): 10 µM unless noted

On to `CCCCCCCCn1ccc2cc(NC(=O)Cn3cc(CN4CCOCC4)nn3)ccc21`, for which the growth in the experiment with HCT-15 colon was 92.4%; in the experiment on HT29 colon, 108%; in the experiment on SNB-75 CNS, 100%; in the experiment with SNB-19 CNS, 92.9%; with U251 CNS, 88.5%; with PC-3 prostate, 75.2%. For the same molecule, the growth with SK-MEL-5 melanoma is 86.7%; in the experiment on UACC-62 melanoma it was 86.8%; in the experiment on LOX IMVI melanoma it was 102%; in the experiment with SK-MEL-28 melanoma, 99.8%; with SK-MEL-2 melanoma, 100%; in the experiment with EKVX NSCLC, 87.9%. For the same molecule, the growth with SN12C renal was 100%; with UO-31 renal it was 78.3%; with TK-10 renal, 108%; in the experiment with ACHN renal, 98.5%; with CAKI-1 renal, 83.9%; in the experiment with A498 renal it was 99.7%. In addition, the values for the growth in the experiment with CCRF-CEM leukemia and in the experiment with MOLT-4 leukemia were -31.6% (active) and 35.8%, respectively.
`COc1ccc(NC(=O)c2cccc(C3CCc4c(cc(OC)c(OC)c4OC)O3)c2)cc1` (stereo not given): the growth in the experiment on HCT-15 colon is 17.3%; in the experiment with HT29 colon, 6.06% (active); in the experiment on SNB-75 CNS, 13.1%; in the experiment with SNB-19 CNS it was 33.3%; in the experiment with U251 CNS, 23.4%; in the experiment on PC-3 prostate, 5.96% (active). For the same molecule, the growth with SK-MEL-5 melanoma is 4.29% (active); with UACC-62 melanoma it was 31.6%; in the experiment with LOX IMVI melanoma, 28.7%; with SK-MEL-28 melanoma it was 47%; in the experiment with SK-MEL-2 melanoma, 9.28% (active); with EKVX NSCLC, 47%. Further, the growth was 31.4% in the experiment on SN12C renal; 28.8% in the experiment on UO-31 renal; 43.7% in the experiment with TK-10 renal; 41.1% in the experiment on ACHN renal; 44.6% in the experiment on CAKI-1 renal; -8.67% (active) in the experiment with A498 renal. The growth with CCRF-CEM leukemia is -1.05% (active); in the experiment on MOLT-4 leukemia, 9.23% (active).
Take `CCN1CCN(CC(=O)Nc2nc3ccc(NCc4ccc(Br)cc4)cc3s2)CC1`: the growth in the experiment on HCT-15 colon is -18.8% (active); in the experiment with HT29 colon it was 2.33% (active); in the experiment on SNB-75 CNS, 89.4%; in the experiment on SNB-19 CNS it was 76.3%; in the experiment on U251 CNS it was 52.9%; in the experiment on PC-3 prostate it was 44.6%. The growth is 47.6% in the experiment on SK-MEL-5 melanoma; -47.1% (active) in the experiment on UACC-62 melanoma; -76.4% (active) in the experiment on LOX IMVI melanoma; -66.6% (active) with SK-MEL-28 melanoma; 55.4% in the experiment on SK-MEL-2 melanoma; 68.2% in the experiment on EKVX NSCLC. Moreover, the growth in the experiment with SN12C renal is 63.8%; with UO-31 renal, 59.5%; in the experiment with TK-10 renal, 87%; in the experiment on ACHN renal it was 74.6%; in the experiment on CAKI-1 renal, 35.5%; with A498 renal, 88.8%. In addition, the growth in the experiment on CCRF-CEM leukemia is 34.2%; with MOLT-4 leukemia, 31.7%.
`N=c1c2c(=N)n3c(nc2nc2n1-c1ccccc1Sc1ccccc1-2)sc1cc(Cl)ccc13`: the growth with HCT-15 colon was 15.7%; in the experiment on HT29 colon, 26.4%; in the experiment on SNB-75 CNS, 53.4%; in the experiment on SNB-19 CNS, 30.7%; with U251 CNS, 9.17% (active); in the experiment on PC-3 prostate, 19.4%. The growth with SK-MEL-5 melanoma was -12.8% (active); in the experiment with UACC-62 melanoma, 13.8%; in the experiment on LOX IMVI melanoma, 13.5%; with SK-MEL-28 melanoma, 25%; in the experiment with SK-MEL-2 melanoma it was -2.45% (active); in the experiment with EKVX NSCLC, 13.8%. Further, the growth in the experiment on SN12C renal was 25%; in the experiment with UO-31 renal, 7.88% (active); in the experiment with TK-10 renal, 33.6%; in the experiment on ACHN renal, 18.2%; with CAKI-1 renal, 8.56% (active); with A498 renal it was 0.653% (active). In addition, the values for the growth with CCRF-CEM leukemia and in the experiment with MOLT-4 leukemia were 37.7% and 48.4%, respectively.
For `Cc1cccc(-n2c(C)nc3ccc(N4CCCNC4=O)cc3c2=O)c1`, the growth with HCT-15 colon is 113%; in the experiment with HT29 colon, 106%; in the experiment with SNB-75 CNS it was 103%; in the experiment with SNB-19 CNS it was 98.2%; in the experiment on U251 CNS it was 93.4%; in the experiment with PC-3 prostate, 100%. The growth was 102% with SK-MEL-5 melanoma; 97.3% with UACC-62 melanoma; 97.7% in the experiment on LOX IMVI melanoma; 112% with SK-MEL-28 melanoma; 106% in the experiment with SK-MEL-2 melanoma; 99.5% in the experiment with EKVX NSCLC. Also, the growth is 98% in the experiment with SN12C renal; 88.7% in the experiment on UO-31 renal; 104% in the experiment with TK-10 renal; 111% in the experiment on ACHN renal; 99.8% in the experiment with CAKI-1 renal; 90.1% in the experiment with A498 renal. For the same molecule, the growth is 106% in the experiment on CCRF-CEM leukemia and 110% in the experiment on MOLT-4 leukemia.
As for `O=C1Nc2ccccc2/C1=C/c1cn(C[C@@H](O)Cn2c3ccccc3c(=O)c3ccccc32)c2ccccc12`, the growth with HCT-15 colon was 73.9%; with HT29 colon, 77.8%; in the experiment with SNB-75 CNS, 63.6%; in the experiment with SNB-19 CNS, 73.1%; in the experiment with U251 CNS, 75.2%; with PC-3 prostate, 51.1%. For the same molecule, the growth in the experiment on SK-MEL-5 melanoma is 67.1%; in the experiment with UACC-62 melanoma, 69.2%; in the experiment on LOX IMVI melanoma it was 69.1%; in the experiment with SK-MEL-28 melanoma, 95.4%; in the experiment on SK-MEL-2 melanoma it was 79.9%; in the experiment with EKVX NSCLC it was 73.1%. In addition, the growth in the experiment with SN12C renal was 73.7%; with UO-31 renal, 30.4%; with TK-10 renal it was 90.6%; in the experiment on ACHN renal, 65.5%; with CAKI-1 renal, 74.2%; with A498 renal it was 91.1%. The growth was 70.5% in the experiment on CCRF-CEM leukemia and 62.6% in the experiment with MOLT-4 leukemia.
Turning to `CCOC(=O)c1cn2ncnc(Oc3ccc(NC(=O)NC4CC4)c(F)c3)c2c1C`, the growth with HCT-15 colon was 60.4%; in the experiment on HT29 colon, 110%; with SNB-75 CNS it was 91.3%; in the experiment on SNB-19 CNS, 89.2%; with U251 CNS it was 82.5%; in the experiment on PC-3 prostate, 87.7%. Besides, the growth in the experiment on SK-MEL-5 melanoma was 94.9%; in the experiment with UACC-62 melanoma, 86.9%; in the experiment on LOX IMVI melanoma, 87.7%; in the experiment on SK-MEL-28 melanoma, 108%; in the experiment on SK-MEL-2 melanoma it was 114%; in the experiment with EKVX NSCLC, 96.3%. The growth in the experiment with SN12C renal is 95.1%; in the experiment on UO-31 renal, 70.6%; in the experiment with TK-10 renal, 119%; in the experiment on ACHN renal, 93.5%; with CAKI-1 renal, 102%; in the experiment with A498 renal it was 54.2%. For the same molecule, the growth is 90.9% in the experiment with CCRF-CEM leukemia and 104% with MOLT-4 leukemia.
Consider `CCCC(O)Cn1ncc(C(=O)OCC)c1NC(=O)NCc1cccc(F)c1` (stereo not given), for which the growth with HCT-15 colon was 99.7%; in the experiment with HT29 colon it was 88.8%; in the experiment with SNB-75 CNS it was 93.6%; in the experiment with SNB-19 CNS, 102%; in the experiment with U251 CNS, 101%; in the experiment with PC-3 prostate, 83.6%. The growth with SK-MEL-5 melanoma was 101%; with UACC-62 melanoma it was 97.1%; in the experiment with LOX IMVI melanoma it was 92.7%; in the experiment on SK-MEL-28 melanoma it was 97.8%; in the experiment with SK-MEL-2 melanoma, 90.7%; in the experiment with EKVX NSCLC it was 97.8%. For the same molecule, the growth with SN12C renal was 99.8%; with UO-31 renal it was 79.3%; in the experiment with TK-10 renal, 87.5%; with ACHN renal, 96.6%; in the experiment on CAKI-1 renal, 84.6%; in the experiment with A498 renal it was 108%. Also, the growth in the experiment with CCRF-CEM leukemia was 90.1%; in the experiment with MOLT-4 leukemia it was 70.6%.
